Screen size: about 39,000 compounds; about 220 (0.56%) showed activity. The full list was thinned out, with actives kept by preference.
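Further: Wild-type cells incubated without shaking, value is the mean of two biological replicates.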

The subject of the assay is Escherichia coli K-12 BW25113. The experiment in a line: relative growth (OD600 normalised to plate interquartile mean) (fraction); higher = less growth inhibition, active = 0.2 or less. As to conditions: 50 µM; LB; incubation time: overnight (16-24 h).
Turning to `COc1ccc2c3c(n(c2c1)C)[C@@H](CO)N(C[C@]13CN(C1)C(=O)CN1CCOCC1)C(=O)Nc1ccc(cc1)F`, the relative growth was 0.977 (inactive). For `Cc1ccc(NC(=O)C[C@@H](N)C(=O)O)cc1`, the relative growth was 1.01 (inactive). As for `C[C@H](CO)N1C[C@H](C)[C@@H](CN(C)CC2CC2)Oc2c(NS(=O)(=O)c3cn(C)cn3)cccc2C1=O`, the figure is 0.999 (inactive). As for `C(=C\c1ccccc1)/CSc1ncnc2c1oc1ccccc12`, the figure is 1.02 (inactive).

Regarding `C[C@H](CO)N1C[C@H](C)[C@@H](CN(C)C(=O)NC2CCCCC2)Oc2c(NC(=O)Nc3cccc4ccccc34)cccc2C1=O`, the relative growth was 0.995 (inactive). As for `Cc1ccc(S(=O)(=O)N(C)C[C@@H]2Oc3c(NS(=O)(=O)c4ccc(F)cc4)cccc3C(=O)N([C@H](C)CO)C[C@@H]2C)cc1`, the relative growth is 1.01 (inactive). In the case of `CCCCCc1ccccn1`, the relative growth was 0.974 (inactive). As for `NC1(C(=O)O)CC1`, the figure is 0.988 (inactive). As for `CN[C@@H]1[C@H](O)[C@H](NC)[C@H]2O[C@@]3(O)C(=O)C[C@@H](C)O[C@H]3O[C@@H]2[C@H]1O`, the figure is 0.0458 (active). With `CCC1OC(=O)C(C)C(OC2CC(C)(OC)C(O)C(C)O2)C(C)C(OC2OC(C)CC(N(C)C)C2O)C(C)(O)CC(C)CN(C)C(C)C(O)C1(C)O` (centres undefined) the figure was 0.0435 (active).

As for `Cc1noc(C)c1S(=O)(=O)N(C)C[C@H]1Oc2c(NS(=O)(=O)c3cn(C)cn3)cccc2C(=O)N([C@H](C)CO)C[C@@H]1C`, the relative growth was 0.992 (inactive). With `Cl.Nc1c2c(nc3ccccc13)CCCC2` the figure was 0.911 (inactive). With `Nc1ccccc1C(=O)NCCN1CCNC1=O` the figure was 1.01 (inactive); with `O=C(O)c1cn(C2CC2)c2cc(N3CCC(O)(COc4ccc(N5C[C@H](CO)OC5=O)cc4F)CC3)c(F)cc2c1=O`, 0.111 (active). Turning to `C[C@H]1CN([C@@H](C)CO)C(=O)c2cc(NC(=O)CCCCCC(=O)Nc3ccccc3N)ccc2O[C@H]1CN(C)CC1CCCCC1`, the relative growth is 0.97 (inactive).

In the case of `NC(=O)c1cc[n+](CC2=C(C(=O)O)N3C(=O)[C@@H](NC(=O)Cc4cccs4)[C@H]3SC2)cc1`, the relative growth is 1.04 (inactive).

On to `O=C(C[C@H]1C[C@H]2c3cc(NC(=O)Nc4ccc(C(F)(F)F)cc4)ccc3O[C@H]2[C@H](CO)O1)NCc1ccc(Cl)cc1`, for which the relative growth is 0.973 (inactive). Consider `C[C@H](CO)N1C[C@H](C)[C@H](CN(C)C(=O)c2ccncc2)OCCCC[C@H](C)Oc2ccc(NS(C)(=O)=O)cc2C1=O`, for which the relative growth is 1.02 (inactive). With `C[C@@H]1CN([C@H](C)CO)C(=O)c2cc(NS(=O)(=O)c3ccccc3)ccc2O[C@@H](C)CCCCO[C@H]1CN(C)Cc1ccc(C(F)(F)F)cc1` the figure was 1.07 (inactive); with `C=CCOC(=O)[C@H]1[C@@H]2C(=O)O[C@@H](c3ccccc3)[C@@H](c3ccccc3)N2[C@@H](c2ccc(OCCOC(=O)NCCCCCC(=O)NO)cc2)[C@@]12C(=O)Nc1ccc(I)cc12`, 0.993 (inactive). With `CCC(=O)Nc1ccc(Cl)cc1` the figure was 1 (inactive); with `Cc1n[nH]c(=S)n1N`, 0.968 (inactive); with `CN(C)CC(=O)N[C@@H]1CC[C@@H](CC(=O)O)O[C@@H]1CO`, 0.983 (inactive). With `C[C@@H]1CCCCO[C@@H](CN(C)C(=O)Nc2ccc3c(c2)OCO3)[C@@H](C)CN([C@H](C)CO)C(=O)c2cc(NC(=O)c3ccccc3)ccc2O1` the figure was 1.01 (inactive). Regarding `CC(C)(C)CC(C)(C)c1ccc(OCCOCC[N+](C)(C)Cc2ccccc2)cc1.[Cl-]`, the relative growth was 0.0469 (active).

`COc1ccc(NC(=O)N(C)C[C@@H]2Oc3ccc(NC(=O)Nc4ccc(C(F)(F)F)cc4)cc3C(=O)N([C@@H](C)CO)C[C@H]2C)cc1`: the relative growth is 1.03 (inactive). With `Cl.Nc1ccn(C2OC(CO)C(O)C2(F)F)c(=O)n1` (centres undefined) the figure was 1.09 (inactive). For `CN[C@@H]1[C@H](O[C@H]2[C@H](O[C@H]3[C@H](O)[C@@H](O)[C@H](NC(=N)N)[C@@H](O)[C@@H]3NC(=N)N)O[C@@H](C)[C@]2(O)C=O)O[C@@H](CO)[C@H](O)[C@H]1O`, the relative growth is 0.888 (inactive). With `CC1=C(C(=O)O)N2C(=O)C(NC(=O)C(N)C3=CCC=CC3)C2SC1` (centres undefined) the figure was 1.07 (inactive); with `CCC1OC(=O)C(C)C(OC2CC(C)(OC)C(O)C(C)O2)C(C)C(OC2OC(C)CC(N(C)C)C2O)C(C)(O)CC(C)C2NC(COCCOC)OC(C2C)C1(C)O` (centres undefined), 0.433 (inactive); with `CC(=O)OCC1=C[C@@H]2OC(=O)C3=CO[C@@H](O[C@H]4O[C@H](CO)[C@@H](O)[C@H](O)[C@H]4O)[C@H]1[C@@H]32`, 1.01 (inactive). As for `NCCONC(=O)[C@@H]1CC[C@@H]2CN1C(=O)N2OS(=O)(=O)O`, the figure is 0.0923 (active).

In the case of `C[C@H]1c2cccc(O)c2C(=O)C2=C(O)[C@]3(O)C(=O)[C@@H](C(N)=O)C(=O)[C@@H](N(C)C)[C@@H]3[C@@H](O)[C@@H]21`, the relative growth is 0.0376 (active). Turning to `COC1C=COC2(C)Oc3c(C)c(O)c4c(O)c(c(C=NN5CCN(C)CC5)c(O)c4c3C2=O)NC(=O)C(C)=CC=CC(C)C(O)C(C)C(O)C(C)C(OC(C)=O)C1C` (centres undefined), the relative growth is 0.0777 (active). As for `COc1ccc(CN(C)C[C@@H]2OCCCC[C@H](C)Oc3ccc(NS(=O)(=O)c4ccc(OC)cc4)cc3C(=O)N([C@H](C)CO)C[C@H]2C)cc1`, the relative growth was 0.994 (inactive). Take `CCC1OC(=O)CC(O)C(C)C(OC2OC(C)C(OC3CC(C)(O)C(O)C(C)O3)C(N(C)C)C2O)C(CC=O)CC(C)C(=O)C=CC(C)=CC1COC1OC(C)C(O)C(OC)C1OC.O=C(O)C(O)C(O)C(=O)O` (centres undefined): the relative growth was 1.09 (inactive).

Turning to `NC[C@H]1O[C@H](O[C@H]2[C@H](O)[C@@H](O[C@H]3O[C@H](CO)[C@@H](O)[C@H](N)[C@H]3O)[C@H](N)C[C@@H]2N)[C@H](N)C[C@@H]1O`, the relative growth is 0.0393 (active). Turning to `CN(C)CCOC(c1ccccc1)c1ccccc1.Cn1c(=O)c2[nH]c(Cl)nc2n(C)c1=O`, the relative growth was 0.0491 (active).

As to `COC(=O)c1cn(CC(=O)N2CCN(C)CC2)nn1`, the relative growth is 0.978 (inactive).
